Results reported in PubChem BioAssay (EPA / NIEHS).
Where “and” joins values, the source holds several entries; their conditions need not be identical. Identical values can stand only once. Inconclusive results are not listed. A structure can be active in one record and inactive in another. Calls of active or inactive are those of the source. Rule for the calls, unless noted: active = hit-call score of the fitted dose curve at least 0.9, where 1 is the maximum; inconclusive = response in the unintended direction; inactive = score below 0.9.

Columns and labels:
[1] = read-out: Thyroid Hormone Responsive (THRSP), THRSP (gene 7069); experiment: LTEA_HepaRG_THRSP: Life Technologies and Expression Analysis (LTEA) Assay for Thyroid Hormone Responsive (THRSP) using HepaRG (AID 2283536; active = hit-call score of the fitted dose curve at least 0.9, where 1 is the maximum; inactive = score below 0.9); details: mRNA level, 48 h; actives raise or lower the signal
Outline: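 qRT-PCR read-out (Fluidigm TaqMan), housekeeping-normalized (ACTB/GAPDH/POLR2A). HepaRG, 48 h chemical exposure, 8-pt half-log series from 100 uM in 0.5% DMSO, duplicates. Bidirectional curve fit vs 0.5% DMSO baseline.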

[2] = read-out: Cellular tumor antigen p53 (Homo sapiens) (UniProt P04637); experiment: LTEA_HepaRG_TP53: Life Technologies and Expression Analysis (LTEA) Assay for Tumor Protein P53 (TP53) using HepaRG (AID 2283537; active = hit-call score of the fitted dose curve at least 0.9, where 1 is the maximum; inactive = score below 0.9); details: mRNA level, 48 h; actives raise or lower the signal
Outline: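 Gain or loss of TP53 mRNA signal is scored relative to 0.5% DMSO after 48 h chemical treatment of HepaRG liver cells, tested in duplicate at eight half-log concentrations up to 100 uM.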

[3] = read-out: UDP glucuronosyltransferase (UGT1A1), UGT1A1 (gene 54658); experiment: LTEA_HepaRG_UGT1A1: Life Technologies and Expression Analysis (LTEA) Assay for UDP glucuronosyltransferase (UGT1A1) using HepaRG (AID 2283538; active = hit-call score of the fitted dose curve at least 0.9, where 1 is the maximum; inactive = score below 0.9); details: mRNA level, 48 h; actives raise or lower the signal
Outline: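 UGT1A1 transcript level, measured by qRT-PCR with three housekeeping genes for normalization, after 48 h treatment of human HepaRG cells (0.5% DMSO, duplicates, up to 100 uM, half-log steps, 8 points). Curves fit both directions against DMSO baseline.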

[4] = read-out: UDP glucuronosyltransferase (UGT1A6), UGT1A6 (gene 54578); experiment: LTEA_HepaRG_UGT1A6: Life Technologies and Expression Analysis (LTEA) Assay for UDP glucuronosyltransferase (UGT1A6) using HepaRG (AID 2283539; active = hit-call score of the fitted dose curve at least 0.9, where 1 is the maximum; inactive = score below 0.9); details: mRNA level, 48 h; actives raise or lower the signal
Outline: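 Expression was quantified by TaqMan qRT-PCR on Fluidigm arrays with ACTB/GAPDH/POLR2A normalization and bidirectional fitting against 0.5% DMSO. HepaRG cells (~100,000/well) were treated in duplicate for 48 h at eight half-log concentrations up to 100 uM in serum-free induction medium.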

[5] = read-out: X-box binding protein 1 (XBP1), XBP1 (gene 7494); experiment: LTEA_HepaRG_XBP1: Life Technologies and Expression Analysis (LTEA) Assay for X-box binding protein 1 (XBP1) using HepaRG (AID 2283540; active = hit-call score of the fitted dose curve at least 0.9, where 1 is the maximum; inactive = score below 0.9); details: mRNA level, 48 h; actives raise or lower the signal
Outline: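 XBP1 transcript by qRT-PCR (housekeeping-normalized: ACTB, GAPDH, POLR2A) after 48 h chemical treatment of HepaRG cells, 8-point half-log series topping at 100 uM, vehicle 0.5% DMSO. Gain and loss of signal fitted relative to DMSO.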

[6] = LTEA_HepaRG_LDH_cytotoxicity: Cytotoxicity Assessment in the Life Technologies and Expression Analysis (LTEA) Assay (AID 2283563);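 for AC50: LDH activity released into spent culture medium as a marker of cell death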
Outline: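 LDH release into culture medium read after 48 h chemical treatment of HepaRG cells. Duplicate wells, eight-point half-log series topping at 100 uM, 0.5% DMSO vehicle and baseline.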

[7] = ATG_XTT_Cytotoxicity: Cytotoxicity Assessment in the Attagene TRANS-FACTORIAL HepG2 Assay (AID 2283584)
Outline: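 Viability endpoint from XTT after 24 h chemical exposure of reporter-transfected human HepG2 liver cells; signal loss fitted relative to DMSO negative control.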

[8] = TOX21_p53_BLA_p2_viability: Viability Assessment in the Tox21 HCT-116 p53 Agonism Beta-lactamase Assay, Phase 2 (AID 2283591);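 note: compound exposure lasted 16 h at 37 °C; actives lower the ATP signal meaning cytotoxicity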
Outline: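 HCT116 p53-bla cells, 4000/well, dosed after 5 h plating (217-fold dilution of DMSO stocks) and incubated 16 h at 37C. Viability taken as cellular ATP by CellTiter-Glo luminescence after 30 min RT; signal loss marks cytotoxicity.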

[9] = target: Cellular tumor antigen p53 (Homo sapiens) (UniProt P04637); experiment: TOX21_p53_BLA_p2_ratio: Tox21 HCT-116 p53 Agonism Beta-lactamase Assay, Ratio, Phase 2 (AID 2283592)
Outline: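 Read-out is the blue/green (460/530 nm, 405 nm excitation) ratio after 2 h CCF4-AM loading, fitted as gain versus DMSO. Compounds, pinned at 217-fold dilution from DMSO stocks, stayed 16 h on HCT-116 beta-lactamase reporter cells seeded 5 h earlier.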

[10] = TOX21_p53_BLA_p3_viability: Viability Assessment in the Tox21 HCT-116 p53 Agonism Beta-lactamase Assay, Phase 3 (AID 2283593);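 note: cells exposed to compound for 16 h before reading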
Outline: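 HCT116 cells, 4000/well, dosed 5 h after plating by pin transfer (217-fold dilution from DMSO stock) and incubated 16 h at 37C, 5% CO2. Viability read as ATP luminescence with CellTiter-Glo after 30 min at room temperature.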

[11] = target: Cellular tumor antigen p53 (Homo sapiens) (UniProt P04637); experiment: TOX21_p53_BLA_p3_ratio: Tox21 HCT-116 p53 Agonism Beta-lactamase Assay, Ratio, Phase 3 (AID 2283596)
Outline: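 Cells were seeded at 4000/well, rested 5 h at 37C, then dosed with DMSO compound solutions (217-fold dilution) for 16 h. CCF4-AM substrate was loaded for 2 h at room temperature, and the 460/530 nm emission ratio was fitted for gain of signal versus DMSO.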

[12] = TOX21_p53_BLA_p4_viability: Viability Assessment in the Tox21 HCT-116 p53 Agonism Beta-lactamase Assay, Phase 4 (AID 2283597);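 note: hits lower the luminescence signal meaning cytotoxicity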
Outline: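 Cytotoxicity as reduced cellular ATP (CellTiter-Glo luminescence, 30 min room temperature), measured in the same wells following the CCF4 FRET p53 reading. Human HCT-116 cells received compounds in DMSO (217-fold dilution) for 16 h.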

[13] = TOX21_p53_BLA_p5_viability: Viability Assessment in the Tox21 HCT-116 p53 Agonism Beta-lactamase Assay, Phase 5 (AID 2283600)
Outline: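 Viability came from CellTiter-Glo ATP luminescence, read after 30 min at room temperature. Before this, HCT-116 p53-bla cells (4000/well) had 16 hours of compound exposure at 37C, with DMSO stocks diluted 217-fold on transfer.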

[14] = target: Cellular tumor antigen p53 (Homo sapiens) (UniProt P04637); experiment: TOX21_p53_BLA_p4_ratio: Tox21 HCT-116 p53 Agonism Beta-lactamase Assay, Ratio, Phase 4 (AID 2283601)
Outline: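 HCT-116 p53 beta-lactamase reporter cells (4000/well) preincubated 5 h, then compound (217-fold dilution of DMSO stock) for 16 h at 37C. CCF4-AM substrate added 2 h at room temperature; 460/530 nm emission ratio fitted upward versus DMSO.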

[15] = Tanguay_ZF_120hpf_MORT_legacy: (Legacy) Oregon State University Tanguay Lab 120 Hour Post-fertilization zebrafish Assay for Mortality (AID 2283633)
Outline: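 Static waterborne exposure from 6 to 120 hpf at 28C of single dechorionated wild-type (5D) embryos per well, 0.64% DMSO final. Death recorded present/absent by brightfield at 24 and 120 hpf.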

[16] = Tanguay_ZF_120hpf_YSE_legacy: (Legacy) Oregon State University Tanguay Lab 120 Hour Post-fertilization zebrafish Assay for Yolk Sac Edema (AID 2283634)
Outline: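 Presence or absence of yolk sac edema was recorded at 120 hpf in surviving larvae. These were wild-type Tropical 5D embryos, chorion removed at 4 hpf, held in static exposure at 28C from 6 hpf with 0.64% DMSO vehicle.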

[17] = Tanguay_ZF_120hpf_AXIS_legacy: (Legacy) Oregon State University Tanguay Lab 120 Hour Post-fertilization zebrafish Assay for Body Axis Malformation (AID 2283635);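 for AC50: potency for an increased fraction of larvae scored with body axis malformation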
Outline: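 Binary scoring of axis defects at 120 hpf under brightfield, fitted positive versus DMSO. Tropical 5D embryos, chorion removed by pronase at 4 hpf, were singly exposed in sealed, dark plates at 28C from 6 hpf; DMSO 0.64% final.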

[18] = Tanguay_ZF_120hpf_EYE_legacy: (Legacy) Oregon State University Tanguay Lab 120 Hour Post-fertilization zebrafish Assay for Eye Malformation (AID 2283636);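 note: binary presence or absence of eye malformation scored by brightfield in 120 hpf larvae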
Outline: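 5D wild-type embryos, pronase-dechorionated at 4 hpf; static exposure 6–120 hpf, 28C, dark; DMSO 0.64% final; 5uM trimethyltin chloride positive control. Binary eye-defect scoring at 120 hpf; dead embryos not scored.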

[19] = Tanguay_ZF_120hpf_SNOU_legacy: (Legacy) Oregon State University Tanguay Lab 120 Hour Post-fertilization zebrafish Assay for Snout Malformation (AID 2283637)
Outline: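 Binary brightfield scoring of snout malformation at 120 hpf. Dechorionated 5D wild-type embryos, one per well, static exposure from 6 hpf at 28C, sealed and dark; final DMSO 0.64% (vol/vol), DMSO as baseline; 5uM trimethyltin chloride positive control.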

[20] = Tanguay_ZF_120hpf_JAW_legacy: (Legacy) Oregon State University Tanguay Lab 120 Hour Post-fertilization zebrafish Assay for Jaw Malformation (AID 2283638);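 for AC50: active means more embryos with jaw malformation than DMSO controls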
Outline: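 Binary jaw-malformation call at 120 hpf by brightfield microscopy. Embryos (Tropical 5D strain, chorion removed at 4 hpf) were dosed statically at 6 hpf, one per well, at 28C with 0.64% DMSO. Embryos that died were not scored.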

Measured: AC50

Chain of Cellular tumor antigen p53 (Homo sapiens) (P04637 whole entry, looked up): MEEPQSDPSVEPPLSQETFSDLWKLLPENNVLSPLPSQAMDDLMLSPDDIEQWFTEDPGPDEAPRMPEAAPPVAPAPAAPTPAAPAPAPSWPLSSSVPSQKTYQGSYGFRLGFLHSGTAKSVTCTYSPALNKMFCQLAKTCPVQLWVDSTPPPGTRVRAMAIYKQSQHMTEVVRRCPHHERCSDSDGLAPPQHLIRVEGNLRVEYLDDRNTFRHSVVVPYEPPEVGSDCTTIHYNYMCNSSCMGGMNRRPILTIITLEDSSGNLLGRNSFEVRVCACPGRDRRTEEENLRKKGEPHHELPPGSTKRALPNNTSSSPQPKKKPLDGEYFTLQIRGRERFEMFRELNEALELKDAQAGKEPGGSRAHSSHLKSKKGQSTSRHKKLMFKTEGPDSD

C[C@]12CC[C@@H]3c4ccc(O)cc4C[C@@H](CCCCCCCCCS(=O)CCCC(F)(F)C(F)(F)F)[C@H]3[C@@H]1CC[C@@H]2O (some centres not stated)
active: [1] 13.7 µM | [2] 0.0628 µM | [3] 26.9 µM | [4] 50 µM | [5] 0.0493 µM
inactive: [6] | [7] | [8] | [9] | [10] | [11] | [12] | [13] | [14] | [15] | [16] | [17] | [18] | [19] | [20]

C#C[C@]1(O)CC[C@H]2[C@@H]3CCC4=CC(=O)CC[C@@H]4[C@H]3CC[C@@]21CC
active: [1] 0.0275 µM | [3] 0.291 µM
inactive: [2] | [4] | [5] | [6] | [7] | [8] | [10] | [11] | [12] | [13] | [14] | [15] | [17] | [18] | [19] | [20]

COCCO
inactive: [1] | [2] | [3] | [4] | [5] | [6] | [7] | [11] | [13] | [15] | [17] | [18] | [19] | [20]

Oc1ccc(C(c2ccc(O)cc2)C(Cl)(Cl)Cl)cc1
active: [2] 90.4 µM | [3] 88.5 µM | [4] 79.2 µM | [5] 74.1 µM | [6] 76.4 µM | [8] 54.6 µM and 45.9 µM | [10] 46.1 µM | [11] 72.1 µM and 74.2 µM | [12] 38.3 µM and 80.7 µM | [13] 66.7 µM | [14] 64.5 µM and 82.7 µM | [17] 63.4 µM | [19] 138 µM | [20] 117 µM
inactive: [1] | [7] | [10] | [13] | [15] | [16] | [18]

CCN(Cc1c(F)cccc1Cl)c1c([N+](=O)[O-])cc(C(F)(F)F)cc1[N+](=O)[O-]
inactive: [4] | [5] | [6] | [7] | [8] | [10] | [11] | [13] | [14] | [15] | [16] | [17] | [18] | [19] | [20]
active: [1] 22.8 µM | [2] 30.3 µM | [3] 7.12 µM | [12] 26.3 µM

O=C(O)c1ccccc1
inactive: [1] | [2] | [3] | [4] | [5] | [6] | [7] | [8] | [9] | [10] | [11] | [12] | [13] | [14] | [15] | [16] | [17] | [18] | [19] | [20]
